{"source": "PubChem BioAssay AID1851", "about": "(National Center for Advancing Translational Sciences (NCATS), 2009)", "note": "Hit rate of the full screen: of about 16,000 compounds, about 5,100 (32%) were called active. Another 25% or so got no clear call; they are omitted. Some of the results follow. Values without a mark were called inactive. Calls come from the whole dose curve; as a rule, active = well fitted curve in the direction sought with a large enough effect; inconclusive = small, poorly fitted or top-dose-only effect, or effect the other way; inactive = no such curve, though single readings can be large or run the other way. % is set by controls: 0 for no effect and ±100 for the full control effect."}
{"biological_target": "Cytochrome P450 3A4 (Homo sapiens) (UniProt P08684)", "sequence (P08684 whole entry, looked up)": "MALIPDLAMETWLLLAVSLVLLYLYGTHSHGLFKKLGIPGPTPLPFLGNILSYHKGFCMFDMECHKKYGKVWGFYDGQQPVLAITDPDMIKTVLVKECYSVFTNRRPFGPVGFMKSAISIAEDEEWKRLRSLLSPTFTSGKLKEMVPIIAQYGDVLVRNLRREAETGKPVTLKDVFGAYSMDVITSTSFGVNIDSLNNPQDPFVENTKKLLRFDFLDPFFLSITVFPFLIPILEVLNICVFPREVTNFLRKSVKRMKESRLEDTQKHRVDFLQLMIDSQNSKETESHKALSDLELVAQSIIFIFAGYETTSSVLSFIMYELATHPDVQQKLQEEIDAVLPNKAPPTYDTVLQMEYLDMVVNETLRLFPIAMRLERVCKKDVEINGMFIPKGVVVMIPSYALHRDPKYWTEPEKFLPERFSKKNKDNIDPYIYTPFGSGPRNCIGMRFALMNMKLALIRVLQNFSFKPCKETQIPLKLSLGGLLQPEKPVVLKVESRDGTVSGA", "assay": "Cytochrome panel assay with activity outcomes", "conditions": "recombinant CYP, pro-luciferin dealkylation, luminescence, p450-cyp3a4; series mostly up to 57.1 µM; activity, negative = inhibition: at the top concentration"}
{"smiles": "COc1cccc(Nc2ncc3nc(C)c(=O)n(Cc4cccs4)c3n2)c1", "AC50": "3.98 µM (active)"}
{"smiles": "CCOc1c2ccc(C(=O)NCCCCc3ccccc3)cc2nn1CC", "activity, negative = inhibition": "18.3% [at 2.29 µM]"}
{"smiles": "O=C1C=C(NCCN2CCOCC2)CC(c2ccccc2)C1", "note": "(stereo not drawn)", "activity, negative = inhibition": "-22.3%"}
{"smiles": "COC(=O)[C@@]1(Cc2ccccc2)[C@H]2c3cc(C(=O)N4CCCC4)n(Cc4c(CO)[nH]cc(C)c4=O)c3C[C@H]2CN1C(=O)c1ccccc1", "AC50": "2.51 µM (active)"}
{"smiles": "Cc1ccccc1-c1nc(N2CCN(C)CC2)c2ccccc2n1", "AC50": "20 µM (active)"}
{"smiles": "Cn1ncc(C#N)c1/N=C/N1CCCCCC1", "activity, negative = inhibition": "-16.3%"}
{"smiles": "CC(C)NC(=O)N1CCC2(CC1)CCN(C(=O)c1ccco1)CC2", "activity, negative = inhibition": "6.91%"}
{"smiles": "O=C(Nc1nc(-c2ccccc2)cs1)c1cccc([N+](=O)[O-])c1", "AC50": "10 µM (active)"}
{"smiles": "CSc1nc2c(c(=O)[nH]1)C(c1ccncc1)C(C(=O)OC(C)C)=C(C)N2", "note": "(stereo not drawn)", "AC50": "1.26 µM (active)"}
{"smiles": "COc1cccc(C(=O)Nc2cc(C(F)(F)F)ccc2Cl)c1", "AC50": "7.94 µM (active)"}
{"smiles": "OCCCSCCO", "activity, negative = inhibition": "-9.23% [at 11.4 µM]"}
{"smiles": "CCN1CCCC1CNC(=O)CCNC(=O)c1cc(OC)c(OC)c(OC)c1", "note": "(stereo not drawn)", "activity, negative = inhibition": "-29.8%"}
{"smiles": "CCOC(=O)CC(NC(=O)c1ccco1)c1ccc(OC)cc1", "note": "(stereo not drawn)", "activity, negative = inhibition": "13.6%"}
{"smiles": "CCOC(=O)Cn1c(-c2ccccc2)nc2ccccc2c1=O", "activity, negative = inhibition": "19.7%"}
{"smiles": "COc1ccc(S(=O)(=O)N2CCc3ccccc3C2)cc1OC", "AC50": "15.8 µM (active)"}
{"smiles": "CNc1cc(-c2ccccc2CN(C)C)ncn1", "activity, negative = inhibition": "-0.857%"}
{"smiles": "Nc1c(S(N)(=O)=O)cc(S(N)(=O)=O)cc1S(N)(=O)=O", "activity, negative = inhibition": "-3.99% [at 11.4 µM]"}
{"smiles": "CN(C)CCCN1CC(C(=O)O)CC1=O", "note": "(stereo not drawn)", "activity, negative = inhibition": "-11.5%"}
{"smiles": "COc1ccc(C=NC(CO)C(O)c2ccc([N+](=O)[O-])cc2)cc1", "note": "(stereo not drawn)", "AC50": "10 µM (active)"}
{"smiles": "CCOc1ccc(/C(O)=C2\\C(=O)C(=O)N(CCOCCO)C2c2ccccc2OC)cc1", "note": "(stereo not drawn)", "activity, negative = inhibition": "-10.2%"}
{"smiles": "Cc1ccc(CN2CC34C=CC(O3)C(C(=O)NCc3ccc5c(c3)OCO5)C4C2=O)cc1", "note": "(stereo not drawn)", "AC50": "0.251 µM (active)"}
{"smiles": "CCOC(=O)Nc1ccc(C(=O)NCC2CCCO2)cc1", "note": "(stereo not drawn)", "activity, negative = inhibition": "0.318%"}
{"smiles": "Oc1cc2c(cc1O)CN(C(=S)NCCc1ccc(Cl)cc1)CCC2", "AC50": "3.16 µM (active)"}
{"smiles": "C[Si](C)(c1ccc(C(=O)O)cc1)c1ccc(C(=O)O)cc1", "activity, negative = inhibition": "-6.28% [at 11.4 µM]"}
{"smiles": "COc1cc(OC)c2c(c1)C(=O)c1cc(OC)cc(OC)c1C2=O", "AC50": "3.55 µM (active)"}
{"smiles": "Cc1sc(N/N=C/c2cccnc2)nc1-c1ccccc1", "activity, negative = inhibition": "20.5% [at 2.29 µM]"}
{"smiles": "CCN(CCCc1ccccc1)CCCc1ccccc1", "activity, negative = inhibition": "-5.25% [at 25.6 µM]"}
{"smiles": "O=C(NCc1ccccc1)C12CN(Cc3ccccc3)CC1C(c1cccc([N+](=O)[O-])c1)=NO2", "note": "(stereo not drawn)", "AC50": "7.08 µM (active)"}
{"smiles": "COc1cccc(-c2ccc3ncnc(N4CCOCC4)c3c2)c1", "AC50": "10 µM (active)"}
{"smiles": "c1ccc(CCCNc2nnnc3ccccc23)cc1", "activity, negative = inhibition": "-29.6% [at 11.4 µM]"}
{"smiles": "COc1ccc(O)c(/C=N/NC(=O)CSc2nnc(C)n2-c2ccccc2)c1", "AC50": "7.94 µM (active)"}
{"smiles": "COc1ccc(S(=O)(=O)Nc2cccc(Cl)c2)cc1OC", "AC50": "6.31 µM (active)"}
{"smiles": "COc1ccc(CNc2ccnc(-c3ccc(N(C)C)cc3)n2)c(OC)c1", "AC50": "12.6 µM (active)"}
{"smiles": "Cc1ccc(NC(=O)/C(=C/c2cccc([N+](=O)[O-])c2)NC(=O)C2CCCCC2)c(C)c1", "AC50": "1 µM (active)"}
{"smiles": "COc1ccccc1-c1cc(NCc2cnc(C)cn2)ncn1", "activity, negative = inhibition": "-29.9%"}
{"smiles": "CN[C@H](CC(=O)O)C(=O)O", "activity, negative = inhibition": "0.638%"}
{"smiles": "N=C(N)C(N=Nc1ccccc1)C(=N)N", "note": "(stereo not drawn)", "activity, negative = inhibition": "-1.93% [at 11.4 µM]"}
{"smiles": "CC(=O)Nc1nnc(CCN2CCCCC2)s1", "activity, negative = inhibition": "18%"}
{"smiles": "CC(C)CO/N=C1/C[C@@H](O)[C@@H](O)[C@@H]2[C@H]3C(=O)N(c4ccc(F)cc4F)C(=O)[C@@H]3CC[C@H]12", "activity, negative = inhibition": "-8.15% [at 11.4 µM]"}
{"smiles": "CCOC(=O)CCCN", "activity, negative = inhibition": "-12.7% [at 11.4 µM]"}
{"smiles": "COc1ccc(Oc2ncc3nc(-c4ccc(F)cc4)c(=O)n(C)c3n2)cc1", "AC50": "3.98 µM (active)"}
{"smiles": "CCCn1c(-c2cccs2)nc2nc3ccccc3nc21", "AC50": "10 µM (active)"}
{"smiles": "CN(Cc1cc2ccccc2[nH]c1=O)S(C)(=O)=O", "activity, negative = inhibition": "5.8% [at 11.4 µM]"}
{"smiles": "COCc1nnc(NC(=O)CCN2C(=O)c3ccccc3C2=O)s1", "activity, negative = inhibition": "-15.1%"}
{"smiles": "CC(=O)Nc1ccc(NC(=O)C2CCN(S(=O)(=O)c3cccc4nonc34)CC2)cc1", "activity, negative = inhibition": "-29.4%"}
{"smiles": "Cn1c(=O)n(-c2ccc(Cl)cc2)c(=O)c2c3c(sc21)COC(C)(C)C3", "activity, negative = inhibition": "3.78%"}
{"smiles": "CCOC(=O)c1cnc(SCCc2ccccc2)nc1N", "activity, negative = inhibition": "-14.7%"}
{"smiles": "CCCC[C@@H]1C[C@H]1C(NC(=O)c1ccco1)c1ccc(Cl)cc1", "note": "(stereo partly drawn)", "AC50": "7.94 µM (active)"}
